# From PubChem BioAssay (NCATS)
# Results filed as inconclusive are left out. The source made the active and inactive calls. Unless noted, calls follow the shape of the dose curve; as a rule, active = well fitted curve in the direction sought with a large enough effect; inconclusive = small, poorly fitted or top-dose-only effect, or another doubt; inactive = no such curve, though single readings can be large; an effect the other way counts as inactive or inconclusive.
# Key:
# [1] = target: Ubiquitin carboxyl-terminal hydrolase 2 (Homo sapiens) (UniProt O75604); test: qHTS for Inhibitors of Ubiquitin-specific Protease USP2a Using CHOP2 as the Reporter: K484 Substrate (AID 652173);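 also: cleavage of internally quenched K48 di-ubiquitin substrate measured as rising fluorescence over time; potency is read from the fitted curve at half-maximal effect; nearly all actives have a fitted effect of over 70% in size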
# Method in brief: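 Kinetic fluorescence (Ex 525/Em 598) tracked cleavage of an internally quenched K48 di-ubiquitin substrate, added as a 100 nM solution. The enzyme was added as a 5 nM USP2 solution before compound pinning, with no-enzyme controls. Buffer: Tris pH 8, beta-mercaptoethanol, CHAPS.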
# [2] = target: Calcium and integrin-binding protein 1 (Homo sapiens) (UniProt Q99828); test: Primary qHTS for Identification of Calcium Integrin Binding Protein 1 (CIB1) Competitor (AID 1508620);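 also: GST tagged CIB1 binding a fluorescein labelled alphaIIb integrin peptide tracer; top concentration of the series differs between compounds; % is scaled to controls: 0 for no effect and ±100 for the full control effect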
# Method in brief: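 CIB1-GST (1 uM final) and compound incubated 15 min at room temperature before adding FITC-alphaIIb peptide tracer (100 nM final). Competition for binding read by fluorescence polarization (ex 480, em 540) after another 15 min at room temperature.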
# [3] = qHTS profiling of the MIPE4 collection as inhibitors of Plasmodium falciparum (3D7) proliferation (AID 743344; call rule not given here;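 also: scaled between DMSO vehicle wells and 0.29 µM artemisinin as full inhibition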); settings: P. falciparum 3D7 in erythrocytes, SYBR Green DNA fluorescence, 72 h; at 28.5 µM (top of the series)
# Method in brief: (§1)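 Parasite DNA was quantified by SYBR Green I fluorescence (ex 485, em 535 nm) after overnight lysis in saponin/Triton buffer at room temperature. Cultures at 0.3% parasitemia and 2.5% hematocrit were first exposed to compound for 72 h at 37 C; signals were normalised to artemisinin (0.29 uM) and vehicle wells.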
# [4] = qHTS profiling of the MIPE4 collection as inhibitors of Plasmodium falciparum (DD2) proliferation (AID 743345; call rule not given here); settings: P. falciparum Dd2 in erythrocytes, SYBR Green DNA, 72 h; at 28.5 µM (top of the series)
# Method in brief: as §1
# [5] = qHTS profiling of the MIPE4 collection as inhibitors of Plasmodium falciparum (DD2) proliferation (Rep 2) (AID 743346; call rule not given here); settings: P. falciparum Dd2 in erythrocytes, SYBR Green DNA, 72 h; at 28.5 µM (top of the series)
# Method in brief: as §1
# [6] = qHTS profiling of the MIPE4 collection as inhibitors of Plasmodium falciparum (HB3) proliferation (AID 743347; call rule not given here;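 also: plate controls were DMSO vehicle wells for no effect and artemisinin wells for full effect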); settings: P. falciparum HB3 in erythrocytes, SYBR Green DNA, 72 h; at 28.5 µM (top of the series)
# Method in brief: as §1
# [7] = Counterscreen qHTS for small molecule stabilizers of the endoplasmic reticulum resident proteome: GLuc-NoTag assay (AID 1508627);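 also: SH-SY5Y cells given compound then 100 nM thapsigargin to empty ER calcium; 0% = thapsigargin alone and -100% = DMSO vehicle control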
# Method in brief: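 Counterscreen line: SH-SY5Y-GLuc-NoTag cells, treated with compound 19 hr before a 4 hr, 100 nM thapsigargin calcium depletion. Secreted Gaussia luciferase in the medium was measured by luminescence after coelenterazine was added (0.07x final), with cells unlysed.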
# [8] = target: Lysosomal acid glucosylceramidase (Homo sapiens) (UniProt P04062); test: Glucocerebrosidase-p2 (AID 348; in the data active = potency below about 10 µM; also: potency is read from the fitted curve at half-maximal effect); settings: purified GBA, blue fluorogenic substrate, 40 min
# Method in brief: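 Normal human glucocerebrosidase (0.2 nM) with blue fluorogenic substrate (80 uM final) in citrate/phosphate pH 5.9 with 10mM sodium taurocholate, 0.01% tween-20; 40 min RT, NaOH/glycine stop; fluorescence Ex 365/Em 440; AC50 from a titration from 0.6 nM upwards.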
# [9] = AP1 Signaling Pathway (AID 357; active = well fitted curve in either direction with a large enough effect, not every such curve was filed as active;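 also: ME-180 reporter cells stimulated with EGF at its EC50 level; % is scaled to controls: 0 for no effect and ±100 for the full control effect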); settings: ME-180 AP-1-bla reporter, EGF-induced, beta-lactamase ratio, 5 h; at 7.69 µM (top of the series) unless noted
# Method in brief: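 Beta-lactamase reporter under AP-1 response element, ME-180 background. Stimulus: EC50 EGF. Compound exposure 5 h, 37 °C. Detection: CCF4, 2.5 h RT, 460/530 nm. Values: AC50 from titration.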
# [10] = target: Cytochrome P450 1A2 (Homo sapiens) (UniProt P05177); test: p450-cyp1a2 (AID 410; calls by dose curve; also: potency is read from the fitted curve at half-maximal effect)
# Method in brief: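 Read-out is luminescence from luciferin produced by CYP1A2 demethylation of Luciferin-ME (100uM, at Km). Detection reagent stopped the 60 min NADPH-dependent reaction; signals were normalized to 57 uM furafylline.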
# [11] = NFAT Signaling Pathway (AID 444; active = well fitted curve in either direction with a large enough effect, not every such curve was filed as active;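 also: carbachol stimulus at about its EC50 of 1 µM final; % is scaled to controls: 0 for no effect and ±100 for the full control effect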); settings: Jurkat NFAT-bla M1, carbachol, beta-lactamase ratio, 5 h; at 7.69 µM (top of the series) unless noted
# Method in brief: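 Read-out: CCF4 FRET ratio (460 nm/530 nm) after 1 h RT dye loading, used for %activity and AC50 from titration series. Cells: Jurkat NFAT-β-lactamase/M1 line, treated with compound plus 1 uM carbachol for 5 h, 37 °C.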
# [12] = Stat Signaling Pathway (AID 446; active = well fitted curve in either direction with a large enough effect, not every such curve was filed as active;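 also: ME-180 cervical cancer cells given 40 pM IL-6 alongside compound; SIE-controlled beta-lactamase reporter measured as 460/530 nm FRET emission ratio; % is scaled to controls: 0 for no effect and ±100 for the full control effect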); settings: ME-180 (cervical carcinoma) SIE beta-lactamase reporter, IL-6 stimulated, 5 h; at 7.69 µM (top of the series) unless noted
# Method in brief: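 Overnight-plated ME-180 cells bearing a STAT Inducible Element beta-lactamase reporter; 5 h co-exposure to compound and 40 pM IL-6; values normalized to 300 pM IL-6 and 125 nM JAK inhibitor controls.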
# [13] = target: Glucocorticoid receptor (Homo sapiens) (UniProt P04150); test: GR-GFP Redistribution (AID 450;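 active = compounds whose dose series gives a full or clear partial fitted curve of increased nuclear translocation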; also: potency is read from the fitted curve at half-maximal effect); settings: U2OS GR-GFP nuclear translocation, laser cytometry, 2 h
# [14] = target: Glucocorticoid receptor (Homo sapiens) (UniProt P04150); test: GR-EFC Redistribution (AID 451; calls by dose curve; also: potency is read from the fitted curve at half-maximal effect); settings: CHO-K1 GR-EFC translocation, beta-gal luminescence, 2 h
# Method in brief: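 Translocation of GR-ED fusion to nuclear EA restores b-gal, read by luminescence after 1 h room-temperature detection. Engineered CHO-K1 biosensor cells, 1,000/well, exposed 2 h at 37 C to titrations up to 46 uM final.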
# [15] = target: Mitogen-activated protein kinase 10 (Mus musculus) (UniProt Q61831); test: JNK3 AlphaScreen Assay (AID 530; active = well fitted curve in either direction with a large enough effect, not every such curve was filed as active)
# Method in brief: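 Kinase buffer: 20 mM Tris-HCl pH 7.6, 10 mM MgCl2, 1 mM DTT, 0.1 mM Na3VO4, 0.01% Tween-20; ATP 10 uM. Substrate biotin-GST-cJun(1-79), enzyme from activated HepG2 lysates. Detection by Ser73 phospho-antibody AlphaScreen.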
# [16] = target: 3',5'-cyclic-AMP phosphodiesterase 4B (Homo sapiens) (UniProt Q07343); test: qHTS Assay for Inhibitors of PDE-IV (AID 607; active = well fitted activation curve with a large enough effect in the main read-out, with a control signal flat, not every such curve was filed as active; also: % of control where 0% means no effect)
# Method in brief: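 Live HEK293 cells with a modified cyclic nucleotide-gated (CNG) channel report intracellular cAMP via membrane-potential dye fluorescence (ex 535/em 590 nm). Endogenous PDE-IV was targeted. Compounds were tested at up to 22.9 uM final; RO 20-1724 100 uM served as control.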
# [17] = target: Cytochrome P450 3A4 (Homo sapiens) (UniProt P08684); test: qHTS Assay for Activators of Cytochrome P450 3A4 (AID 885); also: nearly all actives have a fitted effect of over 65% in size
# Method in brief: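 Using 20nM recombinant human CYP3A4 in potassium phosphate (200mM), substrate Luciferin-PPXE at 25uM, luminescent luciferin detection followed a 60-min RT NADPH reaction; data scaled to 57 uM ketoconazole.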
# [18] = qHTS Assay for Lipid Storage Modulators (AID 1519; calls by dose curve); settings: Drosophila S3 cells, BODIPY lipid droplet/cell ratio, laser cytometry, cells loaded with oleic acid; for activity change, negative = inhibition: at 57.5 µM (top of the series)
# Method in brief: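 Cells seeded at 5,000 per well were treated with compounds over a concentration series and loaded with oleic acid (400 uM, as added). Lipid droplet fluorescence (488 nm excitation, 500-530 nm channel) was read by laser-scanning cytometry and normalized to 20 uM Triacsin C.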
# [19] = Confirmatory qHTS for small molecule stabilizers of the endoplasmic reticulum resident proteome: Secreted ER Calcium Modulated Protein (SERCaMP) assay (AID 1508628); also: nearly all actives have a fitted effect of over 40% in size; also: potency is read from the fitted curve at half-maximal effect
# Method in brief: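 GLuc-SERCaMP-expressing SH-SY5Y cells, pretreated 16 h with compound, are challenged with thapsigargin to empty ER calcium stores; after 4 h, coelenterazine is added directly to the medium and luminescence is imaged.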
# [20] = Cell Viability qHTS for small molecule stabilizers of the endoplasmic reticulum resident proteome (AID 1508629); settings: cell viability counter-screen, 100 nM thapsigargin for final 4 h
# [21] = measured here: cell count channel max response
# [22] = measured here: lipid channel max response
# Sequence of Glucocorticoid receptor (Homo sapiens) (P04150 whole entry, looked up, the tested form may be a part): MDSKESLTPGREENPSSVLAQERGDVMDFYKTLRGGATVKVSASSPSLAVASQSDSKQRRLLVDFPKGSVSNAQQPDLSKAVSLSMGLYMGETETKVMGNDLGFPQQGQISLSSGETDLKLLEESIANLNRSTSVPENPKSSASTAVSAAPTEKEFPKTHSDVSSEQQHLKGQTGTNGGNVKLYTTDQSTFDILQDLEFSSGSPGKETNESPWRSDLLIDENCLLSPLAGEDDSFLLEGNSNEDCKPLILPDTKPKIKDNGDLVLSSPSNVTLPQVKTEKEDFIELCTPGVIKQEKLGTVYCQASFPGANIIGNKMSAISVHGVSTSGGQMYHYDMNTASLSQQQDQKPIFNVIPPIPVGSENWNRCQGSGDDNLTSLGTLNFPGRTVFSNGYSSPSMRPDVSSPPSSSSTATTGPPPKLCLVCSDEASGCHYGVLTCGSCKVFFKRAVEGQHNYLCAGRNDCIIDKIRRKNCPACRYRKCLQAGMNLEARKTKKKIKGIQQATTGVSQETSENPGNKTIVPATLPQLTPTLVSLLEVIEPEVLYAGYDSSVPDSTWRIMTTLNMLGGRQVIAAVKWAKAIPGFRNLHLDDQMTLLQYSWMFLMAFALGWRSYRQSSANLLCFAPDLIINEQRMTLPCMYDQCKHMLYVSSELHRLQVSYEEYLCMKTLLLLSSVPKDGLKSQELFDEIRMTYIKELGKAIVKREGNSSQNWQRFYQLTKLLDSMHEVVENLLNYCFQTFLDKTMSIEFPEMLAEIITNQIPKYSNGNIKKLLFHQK
# Sequence of Ubiquitin carboxyl-terminal hydrolase 2 (Homo sapiens) (O75604 whole entry, looked up): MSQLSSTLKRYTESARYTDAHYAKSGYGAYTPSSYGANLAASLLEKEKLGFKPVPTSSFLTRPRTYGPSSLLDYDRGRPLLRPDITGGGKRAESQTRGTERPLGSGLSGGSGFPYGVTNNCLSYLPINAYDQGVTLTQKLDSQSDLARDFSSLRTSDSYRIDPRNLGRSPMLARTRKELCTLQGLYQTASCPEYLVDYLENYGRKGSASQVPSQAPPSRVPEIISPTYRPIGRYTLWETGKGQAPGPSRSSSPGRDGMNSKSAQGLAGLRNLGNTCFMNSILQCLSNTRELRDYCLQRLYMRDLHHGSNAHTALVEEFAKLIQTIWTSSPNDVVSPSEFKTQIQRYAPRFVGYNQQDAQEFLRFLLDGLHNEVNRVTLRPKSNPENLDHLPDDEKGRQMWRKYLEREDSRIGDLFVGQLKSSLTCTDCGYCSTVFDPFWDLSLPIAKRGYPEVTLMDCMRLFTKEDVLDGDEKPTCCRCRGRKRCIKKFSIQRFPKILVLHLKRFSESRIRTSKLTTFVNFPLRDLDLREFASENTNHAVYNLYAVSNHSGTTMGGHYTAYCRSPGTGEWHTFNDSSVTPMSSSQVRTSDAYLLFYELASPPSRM
# Sequence of Calcium and integrin-binding protein 1 (Homo sapiens) (Q99828 whole entry, looked up): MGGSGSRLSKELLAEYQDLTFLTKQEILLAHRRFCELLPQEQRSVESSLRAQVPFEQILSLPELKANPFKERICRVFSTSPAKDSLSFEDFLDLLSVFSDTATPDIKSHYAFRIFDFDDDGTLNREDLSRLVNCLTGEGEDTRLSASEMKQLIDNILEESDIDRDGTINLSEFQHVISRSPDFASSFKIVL
# Sequence of Cytochrome P450 1A2 (Homo sapiens) (P05177 whole entry, looked up): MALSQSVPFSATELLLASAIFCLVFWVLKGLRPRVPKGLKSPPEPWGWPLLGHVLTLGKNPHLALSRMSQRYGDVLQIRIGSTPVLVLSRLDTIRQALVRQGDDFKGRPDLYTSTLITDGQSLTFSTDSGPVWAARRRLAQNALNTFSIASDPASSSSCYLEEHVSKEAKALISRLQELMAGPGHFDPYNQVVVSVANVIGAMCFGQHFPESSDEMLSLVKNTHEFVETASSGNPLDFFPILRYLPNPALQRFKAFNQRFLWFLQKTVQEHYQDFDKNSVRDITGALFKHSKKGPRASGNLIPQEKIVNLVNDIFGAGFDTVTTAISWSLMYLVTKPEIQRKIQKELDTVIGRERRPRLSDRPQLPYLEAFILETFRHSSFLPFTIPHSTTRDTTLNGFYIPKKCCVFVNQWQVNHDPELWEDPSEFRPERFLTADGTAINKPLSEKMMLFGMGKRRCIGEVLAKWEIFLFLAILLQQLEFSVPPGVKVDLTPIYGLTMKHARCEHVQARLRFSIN
# Sequence of 3',5'-cyclic-AMP phosphodiesterase 4B (Homo sapiens) (Q07343 whole entry, looked up): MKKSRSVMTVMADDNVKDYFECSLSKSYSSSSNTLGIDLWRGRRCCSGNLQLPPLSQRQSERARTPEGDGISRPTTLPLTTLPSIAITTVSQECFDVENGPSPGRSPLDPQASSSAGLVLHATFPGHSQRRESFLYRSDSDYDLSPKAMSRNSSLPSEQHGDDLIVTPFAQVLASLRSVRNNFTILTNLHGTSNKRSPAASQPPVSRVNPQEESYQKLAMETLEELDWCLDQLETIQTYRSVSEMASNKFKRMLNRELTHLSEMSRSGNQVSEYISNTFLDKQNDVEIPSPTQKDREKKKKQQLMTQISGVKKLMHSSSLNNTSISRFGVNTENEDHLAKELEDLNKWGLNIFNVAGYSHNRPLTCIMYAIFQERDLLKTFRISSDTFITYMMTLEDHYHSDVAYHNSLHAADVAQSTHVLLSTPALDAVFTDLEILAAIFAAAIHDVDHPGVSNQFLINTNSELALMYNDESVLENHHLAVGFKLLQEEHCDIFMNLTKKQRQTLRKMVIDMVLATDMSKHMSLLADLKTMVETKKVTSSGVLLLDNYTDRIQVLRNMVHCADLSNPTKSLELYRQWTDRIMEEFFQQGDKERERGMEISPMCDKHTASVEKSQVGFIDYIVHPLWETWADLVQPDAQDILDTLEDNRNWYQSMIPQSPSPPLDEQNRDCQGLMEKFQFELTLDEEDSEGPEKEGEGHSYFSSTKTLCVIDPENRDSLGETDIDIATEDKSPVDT
# Sequence of Cytochrome P450 3A4 (Homo sapiens) (P08684 whole entry, looked up): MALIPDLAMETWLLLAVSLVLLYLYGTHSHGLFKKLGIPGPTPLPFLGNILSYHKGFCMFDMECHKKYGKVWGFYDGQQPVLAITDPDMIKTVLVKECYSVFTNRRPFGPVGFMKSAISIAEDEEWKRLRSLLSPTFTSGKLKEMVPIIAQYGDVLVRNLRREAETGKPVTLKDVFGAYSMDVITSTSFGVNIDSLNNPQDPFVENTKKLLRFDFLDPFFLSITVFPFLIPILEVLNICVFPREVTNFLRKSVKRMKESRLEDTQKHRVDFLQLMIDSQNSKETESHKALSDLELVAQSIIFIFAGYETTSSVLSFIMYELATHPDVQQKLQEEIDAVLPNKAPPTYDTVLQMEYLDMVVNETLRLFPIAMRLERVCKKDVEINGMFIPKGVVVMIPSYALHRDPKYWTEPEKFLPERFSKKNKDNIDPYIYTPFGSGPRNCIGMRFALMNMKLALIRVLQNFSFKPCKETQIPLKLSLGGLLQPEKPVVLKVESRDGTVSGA
# Sequence of Lysosomal acid glucosylceramidase (Homo sapiens) (P04062 whole entry, looked up): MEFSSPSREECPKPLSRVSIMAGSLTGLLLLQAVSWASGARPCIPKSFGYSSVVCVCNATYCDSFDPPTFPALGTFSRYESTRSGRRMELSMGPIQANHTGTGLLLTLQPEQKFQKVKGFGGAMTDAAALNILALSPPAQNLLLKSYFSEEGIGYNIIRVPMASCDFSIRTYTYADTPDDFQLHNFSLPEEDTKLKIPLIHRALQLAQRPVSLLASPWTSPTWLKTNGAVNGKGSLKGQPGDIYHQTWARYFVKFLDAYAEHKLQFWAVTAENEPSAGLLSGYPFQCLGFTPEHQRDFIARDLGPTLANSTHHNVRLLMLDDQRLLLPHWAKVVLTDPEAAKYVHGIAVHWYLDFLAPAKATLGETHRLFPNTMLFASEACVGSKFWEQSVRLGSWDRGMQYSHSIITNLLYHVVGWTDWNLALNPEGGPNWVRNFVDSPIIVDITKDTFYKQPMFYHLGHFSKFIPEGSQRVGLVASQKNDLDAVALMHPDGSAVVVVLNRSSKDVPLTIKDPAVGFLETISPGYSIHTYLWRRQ
smiles,measurement,setting,value
Cc1ccc(S(=O)(=O)Nc2ccc(C)cc2C(=O)Nc2nc(-c3ccccc3)cs2)cc1,Potency,[1],1.93 µM (active)
same,Potency,[2],inactive
O=C([C@H](Cc1ccc(O[S+](=O)([O-])c2cccc3cnccc23)cc1)N[S+](=O)([O-])c1cccc2cnccc12)N1CCN(Cc2ccccc2)CC1,"parasite growth, % of DMSO control",[3],4.76%
same,"parasite growth remaining, % of DMSO control (lower = more inhibition)",[4],6.64%
same,"parasite growth, % of control (lower = inhibition)",[5],19.3%
same,"growth, % of control",[6],5.19%
same,Potency,[2],inactive
Cc1ccc(S(=O)(=O)Nc2cccc(C(=O)Nc3nc(-c4ccccc4)cs3)c2)cc1,Potency,[1],3.43 µM (active)
same,Potency,[2],inactive
O=C(Nc1ccc(-c2ccccc2)cc1)[C@H](Cc1ccc(O[S+](=O)([O-])c2cccc3cnccc23)cc1)N[S+](=O)([O-])c1cccc2cnccc12,"parasite growth, % of DMSO control",[3],5.02%
same,"parasite growth remaining, % of DMSO control (lower = more inhibition)",[4],10.4%
same,"parasite growth, % of control (lower = inhibition)",[5],17.5%
same,"growth, % of control",[6],6.38%
same,Potency,[2],inactive
Cc1ccc(S(=O)(=O)Nc2ccccc2CNc2nc(-c3ccccc3)cs2)cc1,Potency,[1],6.11 µM (active)
same,Potency,[2],inactive
Cc1ccc(C(=O)Nc2ccccc2C(=O)Nc2nc(-c3ccccc3)cs2)cc1,Potency,[1],5.44 µM (active)
same,Potency,[2],inactive
O=C(Nc1ncccn1)c1ccc([N+](=O)[O-])o1,Potency,[7],inactive
Cc1nc2cnc(N3CCN(C)CC3)nc2n(Cc2cccs2)c1=O,Potency,[8],> 11.4 µM (inactive)
same,"activity change, negative = inhibition",[9],6.23% (inactive)
same,Potency,[10],12.6 µM (active)
same,"activity change, negative = inhibition",[11],-2.27% (inactive)
same,"activity, negative = inhibition",[12],-2.61% (inactive)
same,Potency,[13],> 9.22 µM (inactive)
same,Potency,[14],> 46 µM (inactive)
same,outcome,[15],inactive
same,Potency,[16],inactive
same,Potency,[17],inactive
same,"activity change, negative = inhibition",[18],5.56% (inactive)
same,max response,[18]; [21],14%
same,max response,[18]; [22],22.2%
same,Potency,[7],inactive
same,Potency,[19],39.8 µM (active)
same,max response,[20],-5.25% (inactive)
COc1cc(OC)cc(C(=O)N2CCN(Cc3ccccc3C(F)(F)F)CC2)c1,Potency,[7],inactive
same,Potency,[19],inactive
Cc1ccc(C(=O)N/C(=C\c2cccs2)c2nc3ccccc3[nH]2)cc1,Potency,[7],inactive
same,Potency,[19],inactive
same,max response,[20],8.84% (inactive)
COc1ccc(NC(=O)N2CCC3(CC2)CCN(S(=O)(=O)c2ccccc2)CC3)cc1,"activity change, negative = inhibition",[9],-24% (inactive)
same,Potency,[10],31.6 µM (active)
same,"activity change, negative = inhibition",[11],-21.7% (inactive)
same,"activity, negative = inhibition",[12],-16.7% (inactive)
same,Potency,[14],> 46 µM (inactive)
same,outcome,[15],inactive
same,Potency,[16],inactive
same,Potency,[17],inactive
same,"activity change, negative = inhibition",[18],2.68% (inactive)
same,max response,[18]; [21],2.58%
same,max response,[18]; [22],8.36%
same,Potency,[7],inactive
same,Potency,[19],inactive
same,max response,[20],-18.8% (inactive)
